Bioassay records: PubChem, Broad Institute
Shown is part of a subset that was picked to be rich in hits.
DUX4 txn inh = inhibitors of DUX4-driven ZSCAN4 reporter expression, primary screen, 293T cells, Gaussia and Italica luciferase | 293T-iDUX4 ZSCAN4-Gaussia luciferase reporter, 24 h; stronger effect = lower value | activity change, negative = inhibition, % (no concentration beside the values) | actives 0.8% (n = 37,000) | AID 1224904, 2016;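 active means mean inhibition of at least 10% in the main channel, exceeding the control channel by a set limit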;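 further: 0% = median of neutral control wells and -100% = median of positive control wells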
An asterisk follows results filed as active; ! = not confirmed by another sample.

SMILES | DUX4 txn inh
CC(=O)N1CCCCN2[C@@H](CO)[C@H](c3ccc(C#Cc4ccccc4F)cc3)[C@@H]2C1 | -9.9
C[C@@H]1CN([C@H](C)CO)C(=O)c2c(c3ccccc3n2C)-c2ccccc2CO[C@H]1CN(C)Cc1ccc(O)cc1 | 8.4
CNC(=O)C[C@@H]1CC[C@@H]2[C@H](COC[C@@H](O)CN2C(=O)c2ccc3c(c2)OCO3)O1 | -2.1
Cc1ccccc1S(=O)(=O)N1CCCCN2[C@H](C1)[C@@H](c1ccc(-c3cccnc3)cc1)[C@@H]2CO | -4.8
COc1cccc(CN2CC3(CCN(C)CC3)c3c([nH]c4cc(OC)ccc34)[C@@H]2CO)c1 | -3.5
CN(C)C(=O)c1cccc(-c2ccc(C3[C@@H]4CN(S(=O)(=O)c5cccc(Cl)c5)C[C@H]3N4)cc2)c1 (stereo not given in full) | -28.2*
O=C(C[C@@H]1CC[C@@H]2[C@H](COC[C@@H](O)CN2C(=O)Nc2ccccc2)O1)NC1Cc2ccccc2C1 | -1.1
COCC(=O)N1[C@@H](CO)[C@@H](c2ccccc2)C12CN(Cc1cccc(OC)c1)C2 | 2.8
COCC(=O)N1CC[C@@H]2[C@H]1c1cc(-c3ccc(C#N)cc3)ccc1N[C@@H]2CO | -33.7*
C[C@H]1CN([C@@H](C)CO)C(=O)c2c(c3ccccc3n2C)-c2ccccc2CO[C@@H]1CN(C)Cc1ccccc1C(F)(F)F | -29.8*
C[C@@H]1CN([C@@H](C)CO)C(=O)c2c(c3ccccc3n2C)-c2ccccc2CO[C@@H]1CN(C)C | -6.6
CC(C)(O)C#Cc1ccc([C@H]2[C@@H](CO)N3CCCCN(C(=O)c4ccc(F)cc4)C[C@H]23)cc1 | -4.8
CO[C@H]1CN(C)C(=O)c2ccc(NC(=O)NC(C)C)cc2OC[C@@H](C)N(CC2CC2)C[C@@H]1C | 1.1
C[C@H]1CN([C@@H](C)CO)C(=O)c2c(c3ccccc3n2C)-c2ccccc2CO[C@@H]1CN(C)S(=O)(=O)c1ccc([N+](=O)[O-])cc1 | -4.9
Cc1cccc(S(=O)(=O)N2C[C@@H]3N[C@H](C2)C3c2ccc(-c3cncnc3)cc2)c1 (stereo not given in full) | -4.1
CC(=O)N1CC(=O)N2[C@H](C1)[C@@H](c1ccc(C#Cc3cccnc3)cc1)[C@@H]2CO | 3.1
C/C=C/c1ccc([C@H]2[C@@H](CO)N3CCCCN(C(=O)Nc4ccc(OC)cc4)C[C@H]23)cc1 | -9.2
COc1ccc2c3c([nH]c2c1)[C@@H](CO)N(C)CC31CN(C(=O)NC(C)C)C1 | 24.0
COc1ccc2c3c([nH]c2c1)[C@H](CO)N(Cc1ccc(Cl)cc1)CC31CN(S(C)(=O)=O)C1 | -45.3*
COCC(=O)Nc1ccc2c(c1)C(=O)N(C)C[C@@H](OC)[C@@H](C)CN(Cc1ccccn1)[C@H](C)CO2 | -10.0
COCC#Cc1ccc([C@@H]2[C@@H](CO)N3CCCCN(Cc4ccncc4)C[C@H]23)cc1 | 23.9
O=S(=O)(c1ccccc1F)N1C[C@@H]2N[C@H](C1)C2c1ccc(-c2ccncc2)cc1 (stereo not given in full) | -3.8
COc1ccccc1CN(C)C[C@H]1OCc2ccccc2-c2c(n(C)c3ccccc23)C(=O)N([C@@H](C)CO)C[C@H]1C | 1.1
Cc1ccccc1-c1ccc(C2[C@H]3CNC[C@@H]2N3S(=O)(=O)c2cccc(F)c2)cc1 (stereo not given in full) | 2.2
COCC#Cc1ccc([C@@H]2[C@H]3CN(Cc4ccccc4F)CCCCN3[C@H]2CO)cc1 | 0.9
SMILES | DUX4 txn inh
COc1ccc(C#Cc2ccc([C@@H]3[C@H]4CN(Cc5ccncc5)CCCCN4[C@H]3CO)cc2)cc1 | -36.3*
O=C(C1CCCCC1)N1CC2(C1)[C@@H](c1ccccc1)[C@@H](CO)N2Cc1nccs1 | 4.6
CO[C@H]1CN(C)C(=O)c2ccc(NC(=O)C3CC3)cc2OC[C@H](C)N(C(=O)c2ccccc2F)C[C@@H]1C | 4.4
O=C([C@@H]1[C@@H](CO)[C@@H]2Cn3c(cccc3=O)[C@H]1N2C(=O)c1ccc(F)cc1)N1CCCCC1 | -4.6
COc1ccc(C#Cc2ccc([C@@H]3[C@H](CO)N4CCCCN(C)C[C@@H]34)cc2)cc1 | -24.5*
CN1c2ccc(-c3cccc(F)c3)cc2[C@@H]2[C@@H](CCN2C(=O)C2CCOCC2)[C@@H]1CO | 7.6
COc1cccc(-c2ccc(C3[C@@H]4CN(S(=O)(=O)Cc5ccccc5)C[C@H]3N4)cc2)c1 (stereo not given in full) | -21.8*
CN1c2ccc(-c3cccc(F)c3)cc2[C@H]2[C@H](CCN2C(=O)C2CCC2)[C@H]1CO | -7.0
C[C@H]1CN([C@@H](C)CO)C(=O)c2c(c3ccccc3n2C)-c2ccccc2CO[C@@H]1CN(C)Cc1ccc(C(=O)O)cc1 | 16.3
